What all share (assay): PBM binding z-score (relative to random genomic background probes); higher = stronger binding; sequences stand for … in GC…GCGATTGACAGCGTAGAATGAAGG
Assay [1] concerns LXRa:RXRa (NR concentration 270 nM, RXRa partner concentration 90 nM). A digest of the protocol: (§1)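 Binding z-scores take random background probes as their reference. They come from custom Agilent 4×180K protein-binding microarrays incubated 1 h with ligand-free nuclear receptor dimers, with antibodies against each partner (one per run) detecting binding. Scanned fluorescence was regression-normalized.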

For assay [2], the system named is LXRa homodimer (NR concentration 270 nM). A digest of the protocol:
as §1

In assay [3] the test system is LXRb homodimer (NR concentration 270 nM). In outline: as §1
Assay [4] relates to PPARa:RXRa (NR concentration 270 nM, RXRa partner concentration 90 nM). In outline: as §1
Assay [5] relates to PPARg:RXRa (NR concentration 180 nM, RXRa partner concentration 90 nM). In outline: as §1
In assay [6] the test system is PPARg:RXRa 270nM:90nM, anti-RXR (NR concentration 270 nM, RXRa partner concentration 90 nM). A digest of the protocol: as §1
Assay [7] relates to PPARg:RXRa 30nM:10nM, anti-RXR (NR concentration 30 nM, RXRa partner concentration 10 nM). In outline: as §1
Assay [8] concerns PPARg:RXRa 90nM:30nM, anti-RXR (NR concentration 90 nM, RXRa partner concentration 30 nM). In outline: as §1
Assay [9] relates to PPARg:RXRa DBDmut IVT, anti-RXR (DBD mutation: RXRa K156A/R161A, NR concentration 270 nM, RXRa partner concentration 90 nM). In outline: as §1
For assay [10], the system named is PPARg:RXRa IVT, anti-PPARg (NR concentration 270 nM, RXRa partner concentration 90 nM). In outline:
as §1

For assay [11], the system named is PPARg DBDmut:RXRa IVT, anti-PPARg (DBD mutation: PPARg1 K132A/R137A, NR concentration 270 nM, RXRa partner concentration 90 nM). In outline: as §1
The test system of assay [12] is PPARg DBDmut IVT, anti-PPARg (DBD mutation: PPARg1 K132A/R137A, NR concentration 270 nM). In outline: as §1
Assay [13] deals with PPARg homodimer (NR concentration 180 nM). A digest of the protocol:
as §1

Assay [14] relates to PXR:RXRa (NR concentration 270 nM, RXRa partner concentration 90 nM). A digest of the protocol: as §1
Assay [15] deals with PXR homodimer (NR concentration 270 nM). In outline: as §1
In assay [16] the test system is RARa:RXR (NR concentration 270 nM, RXRa partner concentration 90 nM). In outline:
as §1

Assay [17] deals with RARa homodimer (NR concentration 270 nM). A digest of the protocol:
as §1

Assay [18] has as its system RARb homodimer (NR concentration 270 nM). A digest of the protocol: as §1
Assay [19] deals with RARb:RXRa (NR concentration 270 nM, RXRa partner concentration 90 nM). In outline: as §1

Drawing on the supplement of paper PMC6555819, this text covers PBM binding z-score for 7 sequences.

For GGAACGAGGTCAAGTTGATAGCAGAGTTTGATGG, the PBM binding z-score came to 6.21 in assay [1]; 2.03 in assay [2]; 2.13 in assay [3]; 6.38 in [4]; 7.7 in assay [5]; 6.96 in assay [6]. Further, the PBM binding z-score was found to be 4.31 in assay [7]; 6.52 in [8]; 6.19 in [9]; 6.52 in [10]; 2.59 in assay [11]; 0.598 in assay [12]. The PBM binding z-score in assay [13] is 3.81; in assay [14], 5.86; in assay [15], 2.91; in assay [16], 5.81; in assay [17] it was 2.1; in [18], 4.59.

As to CGTCAAAGGTCAGAGAGGTCAGTGAATGCCGAGT, the PBM binding z-score in assay [1] amounted to 6.59; in assay [2], 4.99; in assay [3], 1.76; in assay [4], 6.13; in [5], 7.66; in assay [6], 7.15. The PBM binding z-score in assay [7] stood at 4.06; in [8] it was 6.28; in assay [9] it was 4.14; in [10], 5.36; in assay [11], 0.83; in assay [12] it was 0.0737. In addition, the PBM binding z-score in [13] was found to be 5.81; in assay [14] it was 6.7; in assay [15] it was 12.3; in assay [17], 5.86; in assay [18], 6.19.

Take ATATGTAGGTTAGGGTCAGTCAGAAAGTAGGGAA: the PBM binding z-score is 2.82 in [1]; 0.758 in assay [2]; 1.69 in [3]; 4.61 in assay [4]; 6.72 in assay [5]; 5.54 in assay [6]. Besides, the PBM binding z-score was determined as 3.24 in [7]; 4.97 in assay [8]; 6.27 in assay [9]; 6.71 in assay [10]; 1.66 in [12]; 2.59 in assay [13]. Moreover, the PBM binding z-score is 2.64 in [14]; 1.6 in assay [15]; 3.41 in assay [16]; 2.63 in assay [17]; 3.22 in [19]; 3.34 in assay [18].

In the case of CAAAATAGGTCACGAAAGGTCAAAGTCGAATGAC, the PBM binding z-score in assay [1] was 8.64; in assay [2], 8.09; in assay [3], 3.59; in assay [4], 6.79; in assay [5], 10.4; in [6], 8.59. In addition, the PBM binding z-score in assay [7] turned out to be 7.39; in assay [8], 8.59; in assay [9] it was 7.95; in [10], 8.54; in [11], 5.84; in assay [12] it was 4.87. For the same sequence, the PBM binding z-score in assay [13] is 10.7; in assay [15], 3.21; in assay [17], 7.69; in [19] it was 6.03; in assay [18], 5.79.

As for CGAACTAGGTCAAAGGACATTGAAAGGCGACGTA, the PBM binding z-score in assay [1] was 2.7; in assay [2], 0.172; in assay [3], -0.137; in assay [4], 6.03; in assay [5], 10.8; in [6], 8.84. Also, the PBM binding z-score in [7] was found to be 9.04; in assay [8] it was 10.6; in assay [9], 8.06; in [10] it was 8.46; in [12], 2.63; in assay [13], 2.37. Also, the PBM binding z-score is 1.39 in [14]; 0.177 in [15]; 2.7 in [16]; 0.467 in assay [17]; 3.96 in [19]; 3.01 in assay [18].

As for AGAATGAGGTCATTAAGATCAGGGAATTGCGGTC, the PBM binding z-score was found to be 5.58 in assay [1]; 2.12 in assay [2]; 1.68 in assay [3]; 6.05 in assay [4]; 6.93 in assay [5]; 6.63 in [6]. Moreover, the PBM binding z-score in [7] was determined as 3.8; in [8], 5.83; in assay [9] it was 6.03; in [10] it was 6.13; in [11], 2.24; in [12], 0.816. The PBM binding z-score stood at 3.54 in assay [13]; 5.46 in assay [14]; 5.08 in [15]; 5.31 in assay [16]; 0.745 in [17]; 4.79 in [19]. In assay [18], the PBM binding z-score came out at 3.96.

Regarding AGAATGGGGTTATACGTAGATCAGGGAAGAAAGT, the PBM binding z-score in assay [1] is 2.95; in [2] it was 0.583; in assay [3] it was 2.07; in assay [4], 5.16; in assay [5] it was 3.69; in assay [6] it was 4. Besides, the PBM binding z-score in assay [7] came out at 1.39; in [8], 3.03; in assay [9] it was 4.84; in assay [10] it was 2.95; in assay [11] it was 2.51; in assay [12], 1.53. The PBM binding z-score in [13] was determined as 1.86; in [14], 2.56; in assay [15], 1.48; in assay [17], 1.54; in assay [19] it was 1.93; in assay [18], 1.67.
